Results as given in publication PMC12670160, “A drug-repurposing screen of FDA- and EMA-approved drugs identifies two NF-κB inhibitors active against eumycetoma” (Journal of Antimicrobial Chemotherapy, 2025).
Where a name gives a salt, the structure may show the parent alone. Read-outs that look alike come from different tables or passages of the source. Among all 5,300 compounds or so, about 130 (2.5%) showed an effect of 50% or more. The entries come from a sample that favours strong results as a whole. Square brackets hold non-standard residues; d marks the D form. Side chains are listed from the residue outwards. Peptide text beside a SMILES is read from it. * marks the point of attachment. X1 = CCC(C)C(N)C1=NC(C(=O)*)CS1; Orn = NCCC[CH](N)C(=O)O

Test system: M. mycetomatis strain mm55
Conditions: primary screen, metabolic activity vs growth control, 96 h, 2 µM, inhibitor

For CC(C)(C)NC(=O)N[C@H](C(=O)N1C[C@H]2[C@@H]([C@H]1C(=O)NC(CC1CCC1)C(=O)C(N)=O)C2(C)C)C(C)(C)C (stereo partly drawn) [ONC0001071, boceprevir], the “% viability” value was 43.8%.
CSc1ccc([C@H]2CN3CCC[C@H]3c3ccccc32)cc1 [ONC0000925, mcn5652] was tested, and the “% viability” value was 74.54%.
C[C@@H]1NC(C)(C)CO[C@@]1(O)c1cccc(Cl)c1 [ONC0001157, radafaxine hydrochloride] was tested, and the “% viability” value was 85.48%.
With CC[C@@H](C(=O)O)C1CC[C@H](C)C([C@@H](C)[C@H](O)[C@H](C)C(=O)[C@H](CC)C2O[C@]3(C=C[C@@H](O)[C@]4(CC[C@@](C)(C5CC[C@](O)(CC)[C@H](C)O5)O4)O3)[C@H](C)C[C@@H]2C)O1 (stereo partly shown) [ONC0004344, salinomycin procoxacin] the “% viability” value was 144.3%.
In the case of CC[C@H](C)[C@H](NC(=O)[C@H](Cc1ccc(O)cc1)NC(=O)[C@@H](NC(=O)[C@H](CCCNC(=N)N)NC(=O)[C@@H](N)CC(=O)O)C(C)C)C(=O)N[C@@H](Cc1cnc[nH]1)C(=O)N1CCC[C@H]1C(=O)N[C@@H](Cc1ccccc1)C(=O)O [ONC0002134, angiotensin ii human], the “% viability” value is reported as 79.83%.
In the case of C#C[C@]1(OC(=O)CCCCCC)CC[C@H]2[C@@H]3CCC4=CC(=O)CC[C@@H]4[C@H]3CC[C@@]21C [ONC0000267, norethisterone enanthate], the “% viability” value is reported as 63.38%.
With CCC(C)C(N)C1=NC(C(=O)NC(CC(C)C)C(=O)NC(CCC(=O)O)C(=O)NC(C(=O)NCCCCC2NC(=O)C(CC(N)=O)NC(=O)C(CC(=O)O)NC(=O)C(Cc3c[nH]cn3)NC(=O)C(Cc3ccccc3)NC(=O)C(C(C)CC)NC(=O)C(CCCN)NC2=O)C(C)CC)CS1 (stereo not drawn) [ONC0003188, bacitracin] (cyclo(DNK([Ile-Glu-Leu-X1])[Orn]IFH); configuration not given here) the “% viability” value was 113.7%.
For CN1CCC2=C(C1)c1ccccc1Cc1ccccc12 [ONC0005445, setiptiline], the “% viability” value was 113.1%.
For Oc1cccc(Nc2ccc(Nc3cccc(O)c3)nn2)c1 [ONC0002962, 363hydroxyphenylaminopyridazin3ylaminophenol], the “% viability” value was 67.52%.
Cc1ccc2c(c1CCC(=O)O)CC[C@@H](NS(=O)(=O)c1ccc(Cl)cc1)C2 [ONC0001303, terutroban] was tested, and the “% viability” value was 45.19%.
In the case of [2H]C([2H])([2H])C(O)(CCO[C@@H](C)[C@H]1CC[C@H]2/C(=C/C=C3/C[C@@H](O)C[C@H](O)C3=C)CCC[C@]12C)C([2H])([2H])[2H] [ONC0001868, maxacalcitol], the “% viability” value is reported as 112.3%.
With O=c1c2ccccc2nc2n1CCc1c-2[nH]c2ccccc12 [ONC0004955, rutaecarpine rutecarpine] the “% viability” value was 80.68%.
COC[C@H](NC(=O)c1cnc(C)s1)C(=O)N[C@@H](COC)C(=O)N[C@@H](Cc1ccccc1)C(=O)C1(C)CO1 (stereo partly shown) [ONC0004389, oprozomib onx 0912] was tested, and the “% viability” value was 101.4%.
CC(C)(C)c1cc(C=C(C#N)C#N)cc(Br)c1O [ONC0004740, ag1024] was tested, and the “% viability” value was 105.8%.
With O=C1c2ccccc2-n2c1nc1ccccc1c2=O [ONC0003517, tryptanthrin] the “% viability” value was 43.27%.
For CN/C(=N/CCSCc1nc[nH]c1C)NC#N [ONC0000657, cimetidine], the “% viability” value was 137.7%.
For CC(C)(N)CC12CC3CC(CC(C3)C1)C2 [ONC0004056, somantadine], the “% viability” value was 120.7%.
CSC[C@H](N)C(=O)O [ONC0003388, smethylcysteine] was tested, and the “% viability” value was 83.56%.
With C[C@H]1CC2C([C@@H](O)C[C@@]3(C)C2CC[C@]3(O)C(=O)COC(=O)CCC(=O)O)[C@@]2(C)C=CC(=O)C=C12 (stereo partly shown) [ONC0003156, methylprednisolone sodium succinate] the “% viability” value was 82.41%.
In the case of CNC(=O)c1ccc2cc([C@]3(O)CCn4cncc43)ccc2c1 [ONC0004670, tak700 orteronel], the “% viability” value is reported as 115.9%.
For CC(C)n1c(/C=C/[C@@H](O)C[C@@H](O)CC(=O)O)c(-c2ccc(F)cc2)c2ccccc21 (racemic) [ONC0004817, fluvastatin sodium lescol], the “% viability” value was 110.8%.
In the case of O[C@H]([C@H](O)[C@@H]1CO1)[C@H]1CO1 [ONC0001201, val083], the “% viability” value is reported as 107%.
In the case of C=CCN(C)CCCCCCOc1ccc(C(=O)c2ccc(Br)cc2)c(F)c1 [ONC0001825, ro 488071 fumarate], the “% viability” value is reported as 29.93%.
With O=C1CCCCCCCCCCCCCCO1 [ONC0002133, oxacyclohexadecan2one] the “% viability” value was 71.7%.
CC(C)(C)c1ccc(-c2nc3c(N4CCN(Cc5ccc6nccnc6c5)CC4)cccc3[nH]2)cc1 [ONC0001828, way207024] was tested, and the “% viability” value was 97.56%.
For CCC(=O)OCC(=O)C1(OC(=O)CC)[C@H](C)C[C@H]2C3[C@H](Cl)CC4=CC(=O)C=C[C@]4(C)[C@H]3[C@@H](O)C[C@@]21C (stereo partly shown) [ONC0002939, alclometasonedipropionate], the “% viability” value was 82.49%.
For [H]/N=C(/N)N/C(=N/[H])NCCc1ccccc1 [ONC0000619, phenformin hydrochloride], the “% viability” value was 104.4%.
C=C1c2cccc(O)c2C(=O)C2C(=O)[C@]3(O)C(=O)C(C(N)=O)C(=O)[C@@H](N(C)C)[C@@H]3[C@@H](O)[C@H]12 (stereo partly shown) [ONC0000687, methacycline hydrochloride] was tested, and the “% viability” value was 124.6%.
With C[S+]([O-])c1ccc(-c2nc(-c3ccncc3)c(-c3ccc(F)cc3)[nH]2)cc1 (stereo not shown) [ONC0000881, sb203580] the “% viability” value was 87.12%.
Cc1oc(=O)oc1COC(=O)C1=C([C@H]2CCCO2)S[C@@H]2[C@@H]([C@@H](C)O)C(=O)N12 [ONC0001072, faropenem daloxate] was tested, and the “% viability” value was 41.67%.
With C[C@H]1c2cccc(O)c2C(=O)C2C(=O)[C@]3(O)C(=O)C(C(N)=O)C(=O)[C@@H](N(C)C)[C@@H]3[C@@H](O)[C@@H]21 (stereo partly shown) [ONC0000682, doxycycline hydrochloride] the “% viability” value was 94.49%.
In the case of N[C@@H](CC(=O)O)C(=O)O [ONC0005584, lasparticacid], the “% viability” value is reported as 67.27%.
Cc1ccnc(NC(=O)C(C)c2cccc(C(=O)c3ccccc3)c2)c1 (stereo not shown) [ONC0003716, piketoprofen] was tested, and the “% viability” value was 97.11%.
O=C(CNC(=O)c1cccc(C(F)(F)F)c1)N[C@@H]1CCN(Cc2ccc(Cl)cc2)C1 [ONC0002608, teijincompound1] was tested, and the “% viability” value was 76.98%.
For CC(=O)OCC1=C(C(=O)O)N2C(=O)[C@@H](NC(=O)CSC(=NC(C)C)NC(C)C)[C@H]2SC1 [ONC0003427, cefathiamidine], the “% viability” value was 77.15%.
For Clc1ccc(C(Cn2ccnc2)OCc2csc3c(Cl)cccc23)c(Cl)c1 (stereo not drawn) [ONC0005215, sertaconazole nitrate], the “% viability” value was 82%.
In the case of COc1cc([S+](C)[O-])ccc1-c1nc2ncccc2[nH]1 (stereo not drawn) [ONC0002956, sulmazole], the “% viability” value is reported as 88.35%.
O=C(O)Cc1ccc2c(c1)C(=O)c1ccccc1CO2 [ONC0003681, isoxepac] was tested, and the “% viability” value was 47.44%.
In the case of Cc1ccc(Cl)c(OCC(O)CNC(C)C)c1 (stereo not drawn) [ONC0003711, 12chloro5methylphenoxy3isopropylamino2propanol], the “% viability” value is reported as 103%.
With CCOC(=O)Nc1c[n+](N2CCOCC2)no1 [ONC0000636, molsidomine] the “% viability” value was 75.33%.
For Cc1cc(CCC[C@H](CC(=O)NO)C(=O)N[C@H](C(=O)N[C@H](C)c2ccccc2)C(C)(C)C)ccc1-c1ccccc1 [ONC0002525, uk356618], the “% viability” value was 62.33%.
With C[C@H]1OC(O)[C@H](O)[C@H](O)[C@H]1O (stereo partly drawn) [ONC0004779, l rhamnose monohydrate] the “% viability” value was 103.9%.
With O=C(O)CN(CCN(CC(=O)O)CC(=O)O)CCN(CC(=O)O)CC(=O)O [ONC0005602, pentetic acid] the “% viability” value (Madurella mycetomatis metabolic activity at 2µM (%)) was 107.7%.
For C[n+]1cccc(C(=O)O)c1 [ONC0003448, trigonellinehcl], the “% viability” value was 47.48%.
N=C(N)/N=C(\N)N1CCOCC1 [ONC0005372, moroxydine hydrochloride] was tested, and the “% viability” value was 114.7%.
For Cc1cccc(Oc2nc3c(C)cccn3c(=O)c2/C=C(\C#N)c2nc3ccccc3s2)c1 [ONC0001281, ccg63802], the “% viability” value was 68.65%.
In the case of CC1(C)[C@@H]2C[C@H]1[C@@](C)(O)[C@@H](O)C2 [ONC0005321, pinanediol], the “% viability” value is reported as 118.6%.
In the case of Fc1cc(F)c2c(c1)[C@H]1C=CC[C@H]1C(c1cccnc1)N2 (mixture of isomers) [ONC0005186, golgicide a], the “% viability” value is reported as 78.39%.
In the case of O=C(NC1CCNCC1)[C@@H]1CC[C@@H]2CN1C(=O)N2OS(=O)(=O)O [ONC0001257, relebactam], the “% viability” value is reported as 62.24%.
With CC1=CC(=O)NS(=O)(=O)O1 [ONC0005569, acesulfame potassium] the “% viability” value was 46%.
With CCCCN1[C@@H]2CC[C@H]1C[C@@H](OC(c1ccc(F)cc1)c1ccc(F)cc1)C2 [ONC0003046, jhw007] the “% viability” value was 64.39%.
O=C(O[C@@H]1C[C@@H]2C[C@@H]3C[C@H](C1)N2CC3=O)c1c[nH]c2ccccc12 [ONC0005492, dolasetron] was tested, and the “% viability” value was 77.8%.
With CC(=O)N[C@@H](CSSC[C@H](NC(C)=O)C(=O)O)C(=O)O [ONC0002807, nnü¾Œ“ ¼ü¾˜³ ¼diacetyllcystine] the “% viability” value was 85.92%.
C[C@@H](O)[C@H]1C(=O)N2C(C(=O)[O-])=C([C@H]3CCCO3)S[C@H]12.C[C@@H](O)[C@H]1C(=O)N2C(C(=O)[O-])=C([C@H]3CCCO3)S[C@H]12.O.O.O.O.O.[Na+].[Na+] [ONC0000335, faropenem sodium hemipentahydrate] was tested, and the “% viability” value was 95.52%.
C[C@@H]1CCCN1CCc1cc2cc(-c3ccc(C#N)cc3)ccc2o1 [ONC0003444, abt 239 tartrate] was tested, and the “% viability” value was 49.56%.
Cc1nnc(C(C)C)n1[C@@H]1C[C@H]2CC[C@@H](C1)N2CC[C@H](NC(=O)C1CCC(F)(F)CC1)c1ccccc1 [ONC0004641, maraviroc] was tested, and the “% viability” value was 78.39%.
In the case of CC(C)(C)c1cc(C=C(C#N)C#N)cc(C(C)(C)C)c1O [ONC0004560, tyrphostin 9 sf 6847], the “% viability” value is reported as 1.693%.
N#C/C(=C1/SC[C@@H](c2ccc(Cl)cc2Cl)S1)n1ccnc1 [Luliconazole] was tested, and the “% viability” value was 0.7126%.
